tim23-1 inh: growth inhibitors of tim23-1 mutant yeast, primary screen, luminescence, uHTS; S. cerevisiae tim23-1 growth, BacTiter-Glo luminescence, 24 h; inhibition, % at 20 µM; 330,000 tested, 1.3% active; AID 463212, 2010;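 active = growth inhibition of the mutant yeast at or above 50%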;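 also: temperature-sensitive mutant grown at 25 °C; plate controls were DMSO-treated mutant yeast for no effect and medium wells lacking yeast for full effect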
PfHsp90 set2: growth inhibition of PfHsp90-expressing yeast, primary screen, antimalarial PfHsp90 inhibitor project, S. cerevisiae, BacTiter-Glo luminescence, single point, set 2. AID 504621, 2011. BacTiter-Glo ATP, 48 h; yeast lacking PDR1 and PDR3 efflux regulators. 310,000 tested, 0.32% active. inhibition, % at 9.4 µM;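 active = every replicate shows inhibition above about 80%, whatever the replicate mean, limit read from the data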;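 also: 0% = DMSO neutral controls and 100% = 20 µM radicicol positive controls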
tim10-1 inh: growth inhibitors of tim10-1 mutant yeast, primary screen, luminescence, uHTS; 330,000 tested, 2.2% active; S. cerevisiae tim10-1 ts strain growth, BacTiter-Glo, 24 h; inhibition, % at 20 µM;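 active = inhibition of at least 40%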;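 also: mutant grown at 25 °C; 0% = DMSO wells with yeast and 100% = wells holding no yeast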
TIM10 inh: growth inhibitors of isogenic TIM10 control yeast, primary screen, counter-screen for tim10-1 yeast inhibitor project, luminescence, uHTS. S. cerevisiae TIM10 strain growth, BacTiter-Glo luminescence, 24 h. inhibition, % at 10 µM. 330,000 tested, 1.4% active. AID 463195, 2010;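 active = inhibition of 40% or more at the single tested concentration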;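 also: wild-type TIM10 isogenic control strain grown at permissive 25 °C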
V-ATPase pH: regulators of yeast V-ATPase proton pumping, primary screen, pHLuorin cytosolic pH fluorescence; S. cerevisiae; response, % at 10 µM; 350,000 tested, 0.37% active; AID 504577, 2011; in the data active = response mostly above about 7.3%, no sharp cut-off; inactive = mostly below about 5.4%; also: actives read high
tim10-1 conf: growth inhibitors of tim10-1 mutant yeast, confirmation, single concentration, luminescence, S. cerevisiae | shares compounds with tim10-1 inh | S. cerevisiae tim10-1 ts strain growth, BacTiter-Glo, 24 h | inhibition, % at 20 µM | 7,400 tested, 56% active;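 active = inhibition of yeast growth at or above a set limit in either of two repeat tests at 20 µM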;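 also: tim10-1 mutant grown at permissive 25 °C to find synthetic lethal compounds; 0% = DMSO yeast wells and 100% = medium wells without yeast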
* hit, by the source's call. Hits are enriched below; roughly 3.7% of the tested compounds scored in any of these assays.

Results for CCN(CCCNC(=O)Cn1ncc2c([nH]c3ccc(C)cc32)c1=O)c1ccccc1 ?
tim23-1 inh: -10; PfHsp90 set2: -36; tim10-1 inh: -10; TIM10 inh: -9; V-ATPase pH: -2

Results for Cc1ccccc1C(=O)Nc1ccc(S(=O)(=O)N2CCCC2)cc1 ?
tim23-1 inh: -20; PfHsp90 set2: -3; tim10-1 inh: -61; TIM10 inh: -18; V-ATPase pH: 2

Results for CCSc1nc2c(cnn2-c2ccc(C)cc2)c(=O)[nH]1 ?
tim23-1 inh: 17; PfHsp90 set2: -18; tim10-1 inh: 41*; TIM10 inh: 14; V-ATPase pH: 1; tim10-1 conf: -6

What do the screens show for `Cc1ccn2c(NC(C)(C)C)c(-c3cccs3)nc2c1`?
tim23-1 inh: 42; PfHsp90 set2: -10; tim10-1 inh: 44*; TIM10 inh: 19; V-ATPase pH: -2; tim10-1 conf: 27

What do the screens show for `CC(=O)c1nnn(-c2ccccc2C#N)c1C`?
tim23-1 inh: -11; PfHsp90 set2: 2; tim10-1 inh: -6; TIM10 inh: 2; V-ATPase pH: 0

How did COc1cc(NC(=O)c2ccc(C)cc2C)ccc1NC(=O)c1cccs1 do in these assays?
tim23-1 inh: -1; PfHsp90 set2: -8; tim10-1 inh: -12; TIM10 inh: -9; V-ATPase pH: 0

Results for CCCCCCN1C2=NCCN2c2ccccc21 ?
tim23-1 inh: -4; PfHsp90 set2: 24; tim10-1 inh: -11; TIM10 inh: -3; V-ATPase pH: -2

What do the screens show for `Cc1ccc(-c2cc(C(=O)N3CCOCC3)c3ccccc3n2)o1`?
tim23-1 inh: 9; PfHsp90 set2: 20; tim10-1 inh: -3; TIM10 inh: 0; V-ATPase pH: 5

How did CCN1CCN(S(=O)(=O)c2ccc(Cl)c(C(=O)N(C)Cc3ccccc3)c2)CC1 do in these assays?
tim23-1 inh: 20; PfHsp90 set2: 4; tim10-1 inh: 98*; TIM10 inh: 9; V-ATPase pH: 0; tim10-1 conf: 10

What do the screens show for `CCC(=O)Nc1ccc(C2C(=O)c3ccccc3C2=O)cc1`?
tim23-1 inh: 30; PfHsp90 set2: 30; tim10-1 inh: 42*; TIM10 inh: 18; V-ATPase pH: -1; tim10-1 conf: 22

Results for CC1=CC2=C(OC1N(C)C)c1cccc3cccc(c13)C2=O (stereo unspecified) ?
tim23-1 inh: 14; tim10-1 inh: 47*; TIM10 inh: 37; V-ATPase pH: -1; tim10-1 conf: 55*

How did CCOc1cccc(-c2nn3c(-c4ccco4)nnc3s2)c1 do in these assays?
tim23-1 inh: 13; PfHsp90 set2: 15; tim10-1 inh: 42*; TIM10 inh: 26; V-ATPase pH: -2; tim10-1 conf: 25

Results for N/C(Cc1cccc2ccccc12)=N\OC(=O)COc1ccccc1 ?
tim23-1 inh: 41; PfHsp90 set2: -5; tim10-1 inh: 38; TIM10 inh: 33; V-ATPase pH: 7

How did CCSC1=C(C#N)C(c2ccc(C)o2)CC(=O)N1 (stereo unspecified) do in these assays?
tim23-1 inh: 41; PfHsp90 set2: -17; tim10-1 inh: 4; TIM10 inh: 6; V-ATPase pH: 0

Results for CCn1c(CNc2ccc(Cl)cc2)nnc1SCCN1CCCCC1 ?
tim23-1 inh: 9; PfHsp90 set2: -1; tim10-1 inh: -5; TIM10 inh: -15; V-ATPase pH: 0

How did Cc1ccccc1NC(=O)CNC(=O)N1CC(=O)Nc2ccccc21 do in these assays?
V-ATPase pH: 0

What do the screens show for `CCCN(CCC)S(=O)(=O)c1cc(Br)cc2c1N(C(=O)CC)CC2`?
tim23-1 inh: 39; tim10-1 inh: 46*; TIM10 inh: 27; V-ATPase pH: 2; tim10-1 conf: 34*

Results for CCc1ccc(/C=C/C(=O)c2c(C)cc(C)[nH]c2=O)cc1 ?
tim23-1 inh: 33; tim10-1 inh: 45*; TIM10 inh: 16; V-ATPase pH: 0; tim10-1 conf: 38*

How did COc1ccc(/C=N/N(Cc2ccccc2)c2ccccc2)cc1O do in these assays?
tim23-1 inh: 30; PfHsp90 set2: -37; tim10-1 inh: 51*; TIM10 inh: 39; V-ATPase pH: 2; tim10-1 conf: -21

Results for CCOP(=O)(NC12CC3CC(CC(C3)C1)C2)NC12CC3CC(CC(C3)C1)C2 ?
tim23-1 inh: 25; PfHsp90 set2: 3; tim10-1 inh: 40*; TIM10 inh: 26; V-ATPase pH: 0; tim10-1 conf: 28

How did Cc1ccc(-c2nn3c(C)nnc3c3ccccc23)cc1S(=O)(=O)N1CCN(CCO)CC1 do in these assays?
tim23-1 inh: 16; PfHsp90 set2: 3; tim10-1 inh: 44*; TIM10 inh: 6; V-ATPase pH: -2; tim10-1 conf: 7

How did CCN(Cc1ccccc1)C(=S)NC(=O)c1ccccc1Br do in these assays?
tim23-1 inh: 43; PfHsp90 set2: 11; tim10-1 inh: 38; TIM10 inh: 29; V-ATPase pH: 0

How did CCCc1cc(C(=O)NNC(=S)NCc2ccccc2)cs1 do in these assays?
tim23-1 inh: 17; PfHsp90 set2: 39; tim10-1 inh: 44*; TIM10 inh: 34; V-ATPase pH: -1; tim10-1 conf: 29

Results for Cn1c(CNc2ccc(Cl)cc2)nc2ccccc21 ?
tim23-1 inh: 21; PfHsp90 set2: -4; tim10-1 inh: 14; TIM10 inh: -7; V-ATPase pH: 5

Results for CCCCN1/C(=C/c2ccc3ccccc3[n+]2CC)Sc2ccccc21 ?
tim23-1 inh: 39; PfHsp90 set2: -8; tim10-1 inh: 60*; TIM10 inh: -45; V-ATPase pH: -6; tim10-1 conf: 57*

Results for O=C(c1cccs1)N1C[C@@H](n2cc(C3CC3)nn2)[C@H](O)C[C@@H]1c1ccc(Cl)cc1 ?
V-ATPase pH: 0

What do the screens show for `O=C(Cc1ccccc1)c1nnc(-c2ccccc2)o1`?
tim23-1 inh: 3; PfHsp90 set2: -22; tim10-1 inh: 19; TIM10 inh: 13; V-ATPase pH: 2

How did CCCOc1cccc(NC(=O)c2c(-c3ccccc3)noc2C)c1 do in these assays?
tim23-1 inh: 23; PfHsp90 set2: -37; tim10-1 inh: 41*; TIM10 inh: 18; V-ATPase pH: -3; tim10-1 conf: 25

What do the screens show for `Fc1ccc(Cn2nnnc2C(c2ccc(Cl)cc2)N2CCSCC2)cc1` (stereo unspecified)?
tim23-1 inh: 35; PfHsp90 set2: 17; tim10-1 inh: 42*; TIM10 inh: 40; V-ATPase pH: -4; tim10-1 conf: 31
